The panel holds about 83,000 compounds, 20% with a hit somewhere; the sample as a whole holds those more often.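 Cell lines were cultured in 96-well plates, exposed to a single compound concentration, and assessed for percent growth 48 hours later.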 Unmarked numbers belong to inactive results. Activity calls are given as the source filed them. Rule for the calls: active = growth percent below 10; inactive = the rest.
What was measured:
Assay in all cases: NCI-60 one-dose screen, 48 h (100 = growth as untreated, 0 = no growth, -100 = all killed)
Details in all cases: 10 µM unless noted
NCI-H23 lung = test system: NCI-H23 lung
NCI-H226 lung = test system: NCI-H226 lung
NCI-H322M lung = test system: NCI-H322M lung
HOP-62 NSCLC = test system: HOP-62 NSCLC
NCI-H460 lung = test system: NCI-H460 lung
HOP-92 NSCLC = test system: HOP-92 NSCLC
NCI-H522 lung = test system: NCI-H522 lung
A549/ATCC NSCLC = test system: A549/ATCC NSCLC
786-0 renal = test system: 786-0 renal
COLO 205 colon = test system: COLO 205 colon

Row | Compound | growth (NCI-H23 lung) | growth (NCI-H226 lung) | growth (NCI-H322M lung) | growth (HOP-62 NSCLC) | growth (NCI-H460 lung) | growth (HOP-92 NSCLC) | growth (NCI-H522 lung) | growth (A549/ATCC NSCLC) | growth (786-0 renal) | growth (COLO 205 colon)
1 | C=C1C(=O)O[C@H]2[C@H]1CC/C(COC(=O)NCc1c[nH]c3ccc(Br)cc13)=C\CC[C@@]1(C)O[C@@H]21 | 29.4% | 4.62% (active) | 74% | 58.5% | 24.1% | -46.3% (active) | -89.9% (active) | 49.1% | -47.7% (active) | -78.2% (active)
2 | O=C(CCN1CCCC1)Nc1ccc2c(NCCc3ccccc3)c3ccccc3nc2c1 | -40.2% (active) | -19.8% (active) | -19% (active) | -9.1% (active) | -64.8% (active) | -14.5% (active) | -33.4% (active) | -5.65% (active) | -12.4% (active) | -37.5% (active)
3 | C/C(=N\Nc1cc(C)nc2ccc(Br)cc12)c1ccc([N+](=O)[O-])cc1 | 88.4% | 90% | 82.7% | 76.9% | 69.8% | 77% | 76.6% | 78.6% | 10% | 31.8%
4 | O=C1c2ccc3c4c(ccc(c24)C(=O)N1CCCNCc1ccccc1Cl)C(=O)N(CCCNCc1ccccc1Cl)C3=O | -51.9% (active) | -57.1% (active) | -66.2% (active) | -19.8% (active) | -52.1% (active) | -7.21% (active) | -83.1% (active) | -84.1% (active) | -32.8% (active) | -15.9% (active)
5 | CCOC(=O)[C@@H](C)C[C@H](Cc1ccccc1)NC(=O)c1csc([C@@H](C[C@H](C(C)C)N(C)C(=O)[C@@H](NC(=O)[C@H]2C[C@H](O[Si](C)(C)C(C)(C)C)CCN2C)C(C)C)OC(C)=O)n1 | 17.6% [9.25 µM] | -39.2% [9.25 µM] (active) | 25% [9.25 µM] | 0.247% [9.25 µM] (active) | -23.9% [9.25 µM] (active) | -9.53% [9.25 µM] (active) | -46.7% [9.25 µM] (active) | 7.91% [9.25 µM] (active) | -5.36% [9.25 µM] (active) | -72.6% [9.25 µM] (active)
6 | C=CCN1C(=O)/C(=C/C(=O)OC)S/C1=N\NC(=O)c1cc2ccc1/C=C\c1ccc(cc1)/C=C\2 | 88.2% | 87.5% | 97.1% | 107% | 102% | 81.4% | 60.7% | 94.8% | 91.2% | 110%
7 | O=C(NCCc1ccccc1)Nc1ccc2cc3ccc(NC(=O)NCCc4ccccc4)cc3nc2c1 | 10.3% | 88.7% | 19.2% | 39.4% | 16.8% | 68.1% | -10.8% (active) | 73.8% | 38.4% | 10.8%
8 | O=C(c1ccccc1)N1N=C(c2ccc(-n3ccc(C(F)(F)F)n3)c(F)c2)CC1c1ccc[nH]1 (stereo not given) | 104% | 108% | 98.7% | 122% | 102% | 141% | 89.9% | 99.9% | 97.1% | 116%
9 | COc1cc2nc(-c3ccc(Cl)cc3)cc(OCCCN3CCOCC3)c2cc1OC | 73.3% | -7.3% (active) | 57.4% | 60.1% | 21.6% | 19.3% | 21.6% | 29.9% | 67.5% | 25.7%
10 | CC(=O)[C@@H]1CC[C@]2(CO)CC[C@]3(C)[C@H](CC[C@@H]4[C@@]5(C)CCCNC(C)(C)[C@@H]5CC[C@]43C)[C@@H]12 | 94.6% | 107% | 88.8% | 111% | 100% | 88.7% | 91.6% | 112% | 93.6% | 106%
11 | O=C1c2c(c3c4cccc(F)c4[nH]c3c3ccc4ccccc4c23)C(=O)N1O | 56.2% | 54.1% | 64% | 63.2% | 10.9% | 79.1% | 30% | 65.7% | 70.7% | 57.4%
12 | COc1cc2nc(-c3ccc(Cl)cc3)cc(OCCCN3CCCCC3)c2cc1OC | 64.7% | -9.93% (active) | 63.1% | 54.7% | 25.6% | 34.2% | 34% | 36% | 72.5% | 16.1%
13 | CCCCCC(=O)Oc1ccc(/C(=C(/C)Cc2ccc(OC)cc2)c2ccc(OCCCN(C)C)cc2)cc1 | 76.7% | 93.3% | 92.1% | 80.4% | 69.6% | 73.4% | 98.1% | 76.1% | 58.4% | 55.6%
14 | Nc1nc(Nc2ccccc2SSc2ccccc2Nc2nc(N)nc(-c3cccs3)n2)nc(-c2ccsc2)n1 | 59.5% | 85.2% | 90.6% | -41.2% (active) | 55.9% | 104% | 85.3% | 18.4% | 93.6% | 97.8%
15 | NS(=O)(=O)c1ccc(CCN2C(=O)C=CC2=O)cc1 | 94.6% | 101% | 97.3% | 97.1% | 115% | 108% | 84.6% | 104% | 106% | 123%
16 | COc1ccc(/C=C/c2nc(Nc3ccc(S(=O)(=O)Nc4cc(C)on4)cc3)c3ccccc3n2)cc1 | 81.3% | 65.9% | 37.3% | 57.7% | 53.9% | 46% | 63.5% | 39.1% | 87.9% | 48.6%
17 | CC(C)c1ccc(Nc2ccc3c(OCCCN4CCN(C)CC4)cccc3n2)cc1 | 70.8% | 83.9% | 82.6% | 64.1% | 52.1% | 56.5% | 83.2% | 51.5% | 46.5% | -65.1% (active)
18 | COc1cccc(/C=N/NC(=O)c2cnn3c2NC(c2ccccc2)C3)c1Oc1ccccc1 (stereo not given) | 95.5% | 97.7% | 102% | 74.3% | 88% | 105% | 54.2% | 73% | 79.8% | 79.6%
19 | Cc1ccc(C(=O)/C(=C\c2ccc([N+](=O)[O-])cc2)S(=O)Cc2ccc(F)cc2)cc1 (stereo not given) | 31.6% | 41.5% | 72.6% | 21.5% | 15% | 27.2% | -12% (active) | 73.2% | -66.1% (active) | 2.86% (active)
20 | O=C1Nc2ccccc2/C1=C\c1c(-c2ccc(F)cc2)nc2ccccn12 | 49.1% | 79.2% | 83% | 72.4% | 82.6% | 79.3% | 42.6% | 89% | 82.1% | 76.6%
21 | CCOC(=O)CSc1nc2ccccc2c(=O)n1Cc1ccc(S(N)(=O)=O)cc1 | 98% | 100% | 99.7% | 95.5% | 101% | 94.6% | 91.3% | 98% | 104% | 106%
22 | Cc1cc2nc3c4cc(C=O)ccc4n(CCN(C)C)c3nc2cc1C | 17.4% | -3.6% (active) | 21% | 7.67% (active) | 0.703% (active) | 27% | -9.47% (active) | 6.3% (active) | 27.5% | -15.9% (active)
23 | CCOC(=O)Oc1c(OC)cc(C(=O)c2ccc(OC)c(OC(=O)CCl)c2OC)cc1OC | 32.5% | 64.5% | 45.2% | 16.9% | 10.4% | 57% | 8.85% (active) | 22.9% | 19.2% | 94.8%
